Data: PubChem BioAssay (Tox21)
Activity calls are given as the source filed them. Unless noted, the call rests on the fitted dose curve; in most records, active means well fitted curve in the direction sought with a large enough effect in the repeat runs; inconclusive means weak or mixed curves; inactive means no such curve, though single readings can be large; an effect the other way counts as inactive or inconclusive.

Columns and labels:
[1] = qHTS assay to test for compound auto fluorescence at 535 nm (green) in HEK293 cells (AID 720680)
[2] = qHTS assay to test for compound auto fluorescence at 460 nm (blue) in HEK293 cell free culture (AID 720681)
Method in brief: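 Blue fluorescence (Ex 405/Em 460 nm, triamterene-equivalent) was read immediately after pin transfer of compound or DMSO into medium (DMEM, 10% FBS) without cells.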

[3] = qHTS assay to test for compound auto fluorescence at 535 nm (green) in HEK293 cell free culture (AID 720682)
Method in brief: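 Steps: dispense DMEM/10% FBS into empty wells; pin in compound or DMSO; measure fluorescence at 485/535 nm. Values are fluorescein equivalents.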

[4] = qHTS assay to test for compound auto fluorescence at 590 nm (red) in HEK293 cell free culture (AID 720683)
Method in brief: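 Red-channel autofluorescence of compounds in culture medium (DMEM, 10% FBS), no cells, measured at 540/590 nm. Rose Bengal sodium is the reference fluorophore for equivalence.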

[5] = qHTS assay to test for compound auto fluorescence at 590 nm (red) in HepG2 cell free culture (AID 720684)
Method in brief: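 No cells present: MEM + 10% FBS only. Compound pinned in, red label read (540/590 nm). Activity = fluorescence equivalent to Rose Bengal sodium.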

[6] = qHTS assay to test for compound auto fluorescence at 460 nm (blue) in HepG2 cell free culture (AID 720685)
Method in brief: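 Cell-free plates of MEM plus 10% FBS received 23 nL compound or DMSO vehicle; blue-channel (405/460 nm) intensity scored against triamterene as reference fluorophore.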

[7] = qHTS assay to test for compound auto fluorescence at 535 nm (green) in HepG2 cell free culture (AID 720686)
[8] = qHTS assay to test for compound auto fluorescence at 460 nm (blue) in HepG2 cells (AID 720687)
Method in brief: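 Blue-channel autofluorescence (Ex/Em 405/460 nm, triamterene-equivalent) was measured after 1 hr compound exposure at 37 C, 5% CO2. Cells were HepG2, plated overnight at 37 C in MEM plus 10% FBS.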

[9] = biological target: Glucocorticoid receptor (Homo sapiens) (UniProt P04150); test: qHTS assay to identify small molecule agonists of the glucocorticoid receptor (GR) signaling pathway (AID 720691; active means well fitted activation curve with a large enough effect in the signal ratio in the repeat runs, not every such curve was filed as active; inconclusive means weak or mixed curves, or effect the other way; inactive means no such curve, though single readings can be large or run the other way; the % refers to the signal ratio; further: potency means the concentration at half of the fitted maximal effect); details: GR-bla HeLa, beta-lactamase reporter ratio, 18 h; activation: at 62.4 µM (top of the series)
Method in brief: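 Compounds in DMSO, alongside positive controls, were added to GR-bla HeLa reporter cells and incubated 18 h at 37 C; GRE-driven beta-lactamase was detected by fluorescence after 2 h with FRET substrate at room temperature.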

[10] = qHTS assay to identify small molecule antagonists of the glucocorticoid receptor (GR) signaling pathway - cell viability counter screen (AID 720693); further: nearly all actives have a fitted effect of over 55% in size
[11] = qHTS assay to identify small molecule antagonists of the androgen receptor (AR) signaling pathway - cell viability counter screen (AID 743033; further: nearly all actives have a fitted effect of over 45% in size; further: potency means the concentration at half of the fitted maximal effect)
[12] = biological target: Androgen receptor (Homo sapiens) (UniProt P10275); test: qHTS assay to identify small molecule antagonists of the androgen receptor (AR) signaling pathway (AID 743035; active means well fitted inhibition curve with a large enough effect in the signal ratio in the repeat runs, not every such curve was filed as active; inconclusive means weak or mixed curves, or effect the other way; inactive means no such curve, though single readings can be large or run the other way; the % refers to the signal ratio)
Method in brief: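 Reporter HEK293 cells were exposed to compounds and R1881 overnight (16 h, 37C); beta-lactamase activity was then quantified by FRET fluorescence.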

[13] = biological target: Androgen receptor (Homo sapiens) (UniProt P10275); test: qHTS assay to identify small molecule agonists of the androgen receptor (AR) signaling pathway (AID 743036; active means well fitted activation curve with a large enough effect in the signal ratio in the repeat runs, with a control signal flat, not every such curve was filed as active; inconclusive means weak or mixed curves, or effect the other way; inactive means no such curve, though single readings can be large or run the other way; the % refers to the signal ratio; further: potency means the concentration at half of the fitted maximal effect)
Method in brief: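 Reporter line: GeneBLAzer AR-UAS-bla-GripTite (HEK293). Steps: plate cells, 4 h rest, add compounds, 16 h at 37C, add LiveBLAzer B/G substrate, 2 h at RT, read fluorescence.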

[14] = biological target: Androgen receptor (Homo sapiens) (UniProt P10275); test: qHTS assay to identify small molecule agonists of the androgen receptor (AR) signaling pathway using the MDA cell line (AID 743040; further: nearly all actives have a fitted effect of over 20% in size; further: potency means the concentration at half of the fitted maximal effect)
Method in brief: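 Stable MMTV-luciferase reporter in MDA-kb2 cells; note the promoter carries GR as well as AR response elements. 16 h compound treatment, 37C, 0% CO2; ONE-Glo luminescence endpoint.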

[15] = qHTS assay to identify small molecule antagonists of the androgen receptor (AR) signaling pathway using the MDA cell line - cell viability counter screen (AID 743041; further: nearly all actives have a fitted effect of over 45% in size)
Method in brief: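 Using the breast carcinoma line MDA-kb2 AR-luc, test chemicals were co-incubated with R1881 for 16 h; CellTiter-Fluor reagent, added at 15.5 h, provided a fluorescence measure of live cells.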

[16] = biological target: Androgen receptor (Homo sapiens) (UniProt P10275); test: qHTS assay to identify small molecule antagonists of the androgen receptor (AR) signaling pathway using the MDA cell line (AID 743042; further: nearly all actives have a fitted effect of over 55% in size)
Method in brief: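 Antagonist mode: compounds plus R1881 agonist added to MDA-kb2 AR-luc cells, incubated 16 h at 37C. Luciferase reporter luminescence quantified, with multiplexed CellTiter-Fluor readout for cell viability.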

[17] = qHTS assay for identifying genotoxic compounds that show differential cytotoxicity against isogenic chicken DT40 cell lines with known DNA damage response pathways - wild type cell line (AID 743012); further: nearly all actives have a fitted effect of over 60% in size; further: potency means the concentration at half of the fitted maximal effect
Method in brief: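 Viability of DNA repair-proficient chicken DT40 cells was assessed by CellTiter-Glo luminescence following 40 h compound exposure at 37 C/5% CO2.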

[18] = qHTS assay for identifying genotoxic compounds that show differential cytotoxicity against isogenic chicken DT40 cell lines with known DNA damage response pathways - Rev3 mutant cell line (AID 743014); further: nearly all actives have a fitted effect of over 55% in size; further: potency means the concentration at half of the fitted maximal effect
[19] = qHTS assay for identifying genotoxic compounds that show differential cytotoxicity against isogenic chicken DT40 cell lines with known DNA damage response pathways - Rad54/Ku70 mutant cell line (AID 743015); further: nearly all actives have a fitted effect of over 60% in size; further: potency means the concentration at half of the fitted maximal effect
[20] = biological target: Glucocorticoid receptor (Homo sapiens) (UniProt P04150); test: qHTS assay to identify small molecule antagonists of the glucocorticoid receptor (GR) signaling pathway (AID 720692; active means well fitted inhibition curve with a large enough effect in the signal ratio in the repeat runs, not every such curve was filed as active; inconclusive means weak or mixed curves, or effect the other way; inactive means no such curve, though single readings can be large or run the other way; the % refers to the signal ratio; further: potency means the concentration at half of the fitted maximal effect)
Method in brief: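 In a 1536-well cell format, compounds were added 4 h after seeding GR-bla HeLa cells, together with dexamethasone at 5 nM final; reporter activity was measured by FRET-substrate fluorescence following 18 h at 37 C.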

Measured: Potency

Glucocorticoid receptor (Homo sapiens), sequence (P04150 whole entry, looked up): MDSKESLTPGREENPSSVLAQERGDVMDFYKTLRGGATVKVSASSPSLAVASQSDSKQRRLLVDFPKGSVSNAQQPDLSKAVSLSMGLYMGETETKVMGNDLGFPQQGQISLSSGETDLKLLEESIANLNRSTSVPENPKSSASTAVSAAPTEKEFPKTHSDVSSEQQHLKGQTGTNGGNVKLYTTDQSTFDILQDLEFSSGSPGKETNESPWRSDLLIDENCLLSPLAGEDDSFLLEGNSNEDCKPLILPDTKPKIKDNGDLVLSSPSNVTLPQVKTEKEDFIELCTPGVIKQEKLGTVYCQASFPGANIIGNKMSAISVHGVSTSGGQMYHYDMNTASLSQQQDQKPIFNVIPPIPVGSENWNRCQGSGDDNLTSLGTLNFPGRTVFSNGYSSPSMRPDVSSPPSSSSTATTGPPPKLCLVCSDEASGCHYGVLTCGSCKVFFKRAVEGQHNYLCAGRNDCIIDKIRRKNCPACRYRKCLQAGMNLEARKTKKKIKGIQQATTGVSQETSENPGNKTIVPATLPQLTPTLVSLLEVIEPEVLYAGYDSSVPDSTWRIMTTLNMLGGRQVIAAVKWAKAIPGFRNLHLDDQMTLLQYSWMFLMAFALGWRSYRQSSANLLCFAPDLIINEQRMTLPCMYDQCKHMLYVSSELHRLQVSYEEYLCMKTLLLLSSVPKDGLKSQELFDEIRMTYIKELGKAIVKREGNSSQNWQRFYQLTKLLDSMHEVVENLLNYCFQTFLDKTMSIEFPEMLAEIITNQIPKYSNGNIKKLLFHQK
Androgen receptor (Homo sapiens), sequence (P10275 whole entry, looked up): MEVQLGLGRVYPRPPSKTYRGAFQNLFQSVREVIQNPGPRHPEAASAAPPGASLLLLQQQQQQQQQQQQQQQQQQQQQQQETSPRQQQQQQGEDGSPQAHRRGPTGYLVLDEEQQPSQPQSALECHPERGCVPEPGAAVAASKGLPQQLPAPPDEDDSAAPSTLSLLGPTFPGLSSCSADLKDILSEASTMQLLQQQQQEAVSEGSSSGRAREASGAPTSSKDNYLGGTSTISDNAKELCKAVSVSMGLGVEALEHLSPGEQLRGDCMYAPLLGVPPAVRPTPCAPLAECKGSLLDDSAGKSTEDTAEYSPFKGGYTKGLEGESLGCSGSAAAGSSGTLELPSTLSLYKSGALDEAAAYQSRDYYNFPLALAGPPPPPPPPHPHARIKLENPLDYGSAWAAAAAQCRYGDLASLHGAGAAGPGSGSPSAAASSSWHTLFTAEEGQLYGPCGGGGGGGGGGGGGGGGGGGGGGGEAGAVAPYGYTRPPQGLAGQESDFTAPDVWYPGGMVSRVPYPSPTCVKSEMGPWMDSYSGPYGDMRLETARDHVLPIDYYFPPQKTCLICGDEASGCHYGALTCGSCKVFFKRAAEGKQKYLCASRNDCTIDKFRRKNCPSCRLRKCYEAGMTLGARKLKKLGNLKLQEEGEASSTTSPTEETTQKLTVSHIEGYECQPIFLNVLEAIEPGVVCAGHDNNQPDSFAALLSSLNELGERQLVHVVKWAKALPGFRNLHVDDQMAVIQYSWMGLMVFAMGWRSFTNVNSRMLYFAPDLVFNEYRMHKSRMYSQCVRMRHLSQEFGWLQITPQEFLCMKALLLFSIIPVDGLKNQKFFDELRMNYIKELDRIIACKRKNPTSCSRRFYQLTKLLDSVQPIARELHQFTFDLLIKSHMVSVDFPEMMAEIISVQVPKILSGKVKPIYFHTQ

C[C@@H]1C[C@H]2C3C[C@H](F)C4=CC(=O)C=CC4(C)[C@@]3(F)[C@@H](O)CC2(C)[C@@]1(O)C(=O)COC(=O)C(C)(C)C (stereo partly drawn)
active: [9] 6.7 nM [inconclusive] | [13] 60.1 nM | [14] 4.7 nM
not listed: [17] | [18] | [19] | [20]
inactive: all other assays above

C=Cc1c(C)c2cc3nc(cc4[nH]c(cc5nc(cc1[nH]2)C(C)=C5CCC(=O)OC)c(CCC(=O)O)c4C)[C@@]1(C)C3=CC=C(C(=O)OC)[C@H]1C(=O)OC
inactive: [1] | [2] | [3] | [4] | [5] | [6] | [7] | [8] | [9] | [10] | [11]

COc1cc([C@@H]2c3cc4c(cc3C(O[C@@H]3O[C@@H]5COC(c6cccs6)O[C@H]5[C@H](O)[C@H]3O)C3COC(=O)[C@@H]32)OCO4)cc(OC)c1O (stereo partly drawn)
active: [9] 3380 nM | [17] 11.9 nM | [18] 11.9 nM | [19] 1.1 nM | [11] 301 nM
not listed: [10] | [12] | [13] | [14] | [16] | [20]
inactive: all other assays above

CCC(=O)OCC(=O)[C@@]1(OC(=O)CC)[C@H](C)C[C@H]2[C@H]3[C@H]([C@@H](O)C[C@@]21C)[C@@]1(C)C=CC(=O)C=C1C[C@H]3Cl
active: [9] 20.4 nM | [13] 144 nM | [14] 40.3 nM
not listed: [17] | [19] | [20]
inactive: all other assays above

CC(C)N=c1cc2n(-c3ccc(Cl)cc3)c3ccccc3nc-2cc1Nc1ccc(Cl)cc1
inactive: [1] | [2] | [3] | [4] | [5] | [6] | [7] | [8] | [9] | [11]
active: [18] 11400 nM | [19] 12700 nM

CC(=O)OCC(=O)[C@@]1(O)[C@H](C)C[C@H]2[C@@H]3C[C@H](F)C4=CC(=O)C=C[C@]4(C)[C@H]3[C@@H](O)C[C@@]21C
active: [9] 26.8 nM [inconclusive] | [13] 1340 nM | [14] 29.8 nM
not listed: [12] | [17] | [18] | [19] | [20]
inactive: all other assays above

COC(=O)[C@H]1[C@H]2C[C@@H]3c4[nH]c5cc(OC)ccc5c4CCN3C[C@H]2C[C@@H](OC(=O)/C=C/c2cc(OC)c(OC)c(OC)c2)[C@@H]1OC
not listed: [12] | [13] | [17] | [18] | [19] | [20]
inactive: all other assays above

CCCCCc1ccc(C)cc1O
not listed: [9] | [11] | [12]
inactive: all other assays above

N#CC(c1ccc(Cl)cc1)c1c(Cl)cc(-n2ncc(=O)[nH]c2=O)cc1Cl (stereo not drawn)
active: [20] 23900 nM | [17] 29800 nM | [19] 29800 nM
not listed: [9] | [12] | [13] | [18]
inactive: all other assays above

COc1cc2c(cc1OC)CC(=O)N(CCCN(C)C[C@H]1Cc3cc(OC)c(OC)cc31)CC2
active: [19] 9440 nM
not listed: [12] | [13] | [14] | [16] | [17] | [18] | [20]
inactive: all other assays above

Nc1ncnc2c1ncn2[C@@H]1O[C@H](COP(=O)(O)OP(=O)(O)OP(=O)(O)O)[C@@H](O)[C@H]1O
not listed: [10] | [12] | [13] | [14] | [16] | [20]
inactive: all other assays above

C[C@H](/C=C/[C@H](C)C(C)(C)O)[C@H]1CC[C@H]2/C(=C/C=C3C[C@@H](O)C[C@H](O)C3)CCC[C@]12C
not listed: [10] | [12] | [13] | [14] | [16] | [20]
inactive: all other assays above

S=C=Nc1ccc(N=C=S)cc1
not listed: [9] | [12] | [13] | [14] | [15] | [16] | [20]
inactive: all other assays above

CC(=C\c1ccccc1)/C=C1/SC(=S)N(CC(=O)O)C1=O
not listed: [9] | [11] | [12] | [13] | [14] | [15] | [16] | [20]
inactive: all other assays above
